# Positions count from the first letter of the chain named. The full ranking holds about 5,800 sequences; the median of “enrichment r” is about 0.68, and the highest 2% start at about 11. Only a selection was taken, and the highest values are over-represented in it overall.
# T1: UNK ZnF1-6 (called full-length) (human, UniProt Q9C0B0 30-357)
# T1 sequence: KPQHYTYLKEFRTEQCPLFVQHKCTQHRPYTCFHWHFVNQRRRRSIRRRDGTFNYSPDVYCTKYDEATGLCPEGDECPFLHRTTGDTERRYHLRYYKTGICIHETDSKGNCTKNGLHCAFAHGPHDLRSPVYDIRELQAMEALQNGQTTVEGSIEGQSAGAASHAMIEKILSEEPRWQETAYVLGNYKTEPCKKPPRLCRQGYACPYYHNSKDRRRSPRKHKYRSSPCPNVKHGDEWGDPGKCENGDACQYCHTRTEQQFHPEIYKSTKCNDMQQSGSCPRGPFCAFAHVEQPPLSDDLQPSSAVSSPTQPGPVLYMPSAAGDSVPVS
# B1: chrX:133301433:133301604:-|3pUTR|ENSG00000076716|msi1|total|mutant (ssRNA)
# RNA: GGGAGUUCUACAGUCCGACGAUCUUGUUUUUCUUGGGGGAUGGGGUGGGGUGGGAGCCGGCCGAGCUGAGAAUACUACAUCUCCGUGGUGACCUUCCGCCACGUGGGUGAAGUGGCAAAGGCCAUGGCCAUAUCUGUUGUCCCCAACAGAGGAUUGAGCAUCA
# B2: chr21:44851366:44851434:-|CDS_3pUTR|ENSG00000183255|msi1_unk|total|mutant (ssRNA)
# RNA: GGGAGUUCUACAGUCCGACGAUCAGGACAGUCCUCUCGUCUUGCAGACUGGUGACCUUCUAUUCCCUGUUCAUCUCUGUUUCCCGAUUCCGUCACUUGAAAUAAGAAAUCUUUGGGGUUUGGGCUUUUUUAUACUCUUCUCAGCAACAGAGGAUUGAGCAUCA
# B3: ENSG00000142192:stop:overlap|stop_codon|ENSG00000142192|stop_codon|NA|stop_codon (ssRNA)
# RNA: GGGAGUUCUACAGUCCGACGAUCAGAUGCAGCAGAACGGCUACGAAAAUCCAACCUACAAGUUCUUUGAGCAGAUGCAGAACUAGACCCCCGCCACAGCAGCCUCUGAAGUUGGACAGCAAAACCAUUGCUUCACUACCCAUCCAACAGAGGAUUGAGCAUCA
# B4: chr1:13115521:13116400:-|CDS|ENSG00000275774|control|control|control (ssRNA)
# RNA: GGGAGUUCUACAGUCCGACGAUCGAACAGAGCAAACAAGAGGUAGAGGUGAAAAAUGCUAAGUCAGAAGAGGAGCAGAGCAGUAGCUCCAUGAAGAAAGAUGAGACUCAUGUAAAGAUGGAGUCUGAGGGGGGUGCAGAAGACCAACAGAGGAUUGAGCAUCA
# B5: ENSG00000070961:be:win_5251|3pUTR|ENSG00000070961|bound_else_gene|NA|bound_elsewhere_windowed (ssRNA)
# RNA: GGGAGUUCUACAGUCCGACGAUCUGGAUUCUUUAGCUCUCUUUUUCUUUCCUUCAUCUACCUUCUUCUCUUUUUUGCCUCUGUCUUUACCCUUUAGAAACUGGCAUGUGUUAGGGCCCAGAUUUCACCAGAUACACAAUCCUCCAACAGAGGAUUGAGCAUCA
# B6: ENSG00000198589:be:win_6101|CDS|ENSG00000198589|bound_else_gene|NA|bound_elsewhere_windowed (ssRNA)
# RNA: GGGAGUUCUACAGUCCGACGAUCUAGGAAAUCAGAACUCAGAAAACGAGAUCCUCCUGGAAGGCGAUGAUGAUACUCUGUCAUCCGUGGAUGAGAAAGAUUUAGAGAAUCUUGCCGGUCCUGUUAGCCUGAGCACACCAGCUCCAACAGAGGAUUGAGCAUCA
# B7: ENSG00000227500:stop:overlap|stop_codon|ENSG00000227500|stop_codon|NA|stop_codon (ssRNA)
# RNA: GGGAGUUCUACAGUCCGACGAUCGCAACAGCCUGCCCGAGUACCCCACUGUGCCCAGCUACCCGGGCAGUGGCCAGUGGCCUUAGAGGGAGCCUGCCCUGCCCCCACCGCCCACCACCUCCUCCCCUUCAUUCCUGCUGCUACCAACAGAGGAUUGAGCAUCA
# B8: chr2:171983412:171983537:+|3pUTR|ENSG00000128708|unk|FALSE|unique (ssRNA)
# RNA: GGGAGUUCUACAGUCCGACGAUCUGAUGACUUUAAUUUUAAAAUCUUGUGACAUUUUGCUUAUACUAAAAGUUAUCUAUCUUUAGUUGAAUAUUUUCUUUUGGAGAGAUUGUAUAUUUUAAAAUACUGUUUAGAGUUUAUGAGCAACAGAGGAUUGAGCAUCA
# B9: chr19:57593639:57593745:+|3pUTR|ENSG00000171649|unk|FALSE|unique (ssRNA)
# RNA: GGGAGUUCUACAGUCCGACGAUCUGAACCUUCUUAUUUCUCUACAUUCUUGCCAUACUUGGUAUGGUUAGUCUUUUUAAUUUUAGUUGUUUUAAUAGCUGUAUAAUAGCAUCUGUCUGUGAUUUUAUUGCAUUUUUCUGGUAUCAACAGAGGAUUGAGCAUCA
# B10: chr2:216672374:216672548:-|3pUTR|ENSG00000115461|msi1|total|mutant (ssRNA)
# RNA: GGGAGUUCUACAGUCCGACGAUCUUUUUCUUUUUUUUUUUGAAGACAGCAAUAACCACAGUACAUAUUACUGCCGUUCUCUACCGUUUUACAUACAUUCAUACCAUAACUCUGUUCUCUCCUCUUUUUUGUUUUCAACUUUAACAACAGAGGAUUGAGCAUCA
# B11: chr19:57593639:57593745:+|3pUTR|ENSG00000171649|unk|total|mutant (ssRNA)
# RNA: B9 RNA with U68C, A69C, U83C, A84C, U95C, A96C, U106C, A107C
# B12: chr20:3963869:3963970:-|CDS|ENSG00000101236|unk|total|mutant (ssRNA)
# RNA: GGGAGUUCUACAGUCCGACGAUCAAUCUGCCUCUCAACAUAUAUAUUGUGGUUUUUGGUACUGCUAUAUUUGUCUUCAUCCUCCGUUUACUCUUCUGUUGCUACUUGAUCCGGUAACCAAUUUUCAUUCUAUGUUACUUCAAACAACAGAGGAUUGAGCAUCA
# B13: chr2:216672374:216672548:-|3pUTR|ENSG00000115461|msi1|FALSE|unique (ssRNA)
# RNA: B10 RNA with C73U, C74A, C83U, C84A
# Biological target: T1, UNK ZnF1-6 (called full-length)
# Test: nsRBNS (natural sequence RNA bind-n-seq); RBNS binding buffer (assumed for nsRBNS): 25 mM Tris pH 7.5, 150 mM KCl, 3 mM MgCl2, 0.01% Triton X-100, 500 ug/ml BSA, 20 U/ml SUPERase-In, 4 C; UNK is unkempt and MSI1 is Musashi-1; names of the RNAs are library labels; protein concentration not given here; high values mean tight binding
row,Binder,binding signal
1,B1,1.2 enrichment R
2,B2,0.43 enrichment R
3,B3,0.618 enrichment R
4,B4,0.882 enrichment R
5,B5,1.45 enrichment R
6,B6,0.619 enrichment R
7,B7,0.868 enrichment R
8,B8,4.24 enrichment R
9,B9,122 enrichment R
10,B10,1.89 enrichment R
11,B11,1.21 enrichment R
12,B12,0.575 enrichment R
13,B13,12.2 enrichment R

# Reference: PMC12136788
